In PubChem BioAssay AID1159580 (chemical genetic matrix, 2015):
In all, about 5,500 compounds went through this assay and about 2,000 (36%) were called active. About 18% were inconclusive and are not listed. The list shows a part of the results. A number with no mark means an inactive call. Cut-off read from the data, not from the text of the source: active = normalized growth mostly below about 0.91 (no sharp cut-off); inconclusive = no clear call, values can overlap the other calls; inactive = mostly above about 0.92.

Test: chemical genetic growth profiling, strain panel (AID 1159580);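 note: tested at 20 µM; growth read once vehicle control cultures reached saturation at 30 °C; 1 = growth at the plate median or of vehicle wells; lower values mean less growth of the strain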
Conditions: S. cerevisiae deletion strains, growth OD
[1] = locus YBL105C, strain PKC1, hits give low values
[2] = locus YBR135W, strain CKS1, hits give low values
[3] = locus YBR136W, strain MEC1, hits give low values
[4] = locus YBR160W, strain CDC28, hits give low values
[5] = locus YDL017W, strain CDC7, hits give low values
[6] = locus YDL028C, strain MPS1, hits give low values
[7] = locus YDL108W, strain KIN28, hits give low values
[8] = locus YDL214C, strain PRR2, hits give low values
[9] = locus YDR052C, strain DBF4, hits give low values
[10] = locus YDR226W, strain ADK1, hits give low values
[11] = locus YDR477W, strain SNF1, hits give low values
[12] = locus YER123W, strain YCK3, hits give low values
[13] = locus YER133W, strain GLC7, hits give low values
[14] = locus YFR003C, strain YPI1, hits give low values
[15] = locus YFR019W, strain FAB1, hits give low values
[16] = locus YFR028C, strain CDC14, hits give low values
[17] = locus YGR040W, strain KSS1, hits give low values
[18] = locus YGR052W, strain FMP48, hits give low values
[19] = locus YGR092W, strain DBF2, hits give low values
[20] = locus YHR030C, strain SLT2, hits give low values
[21] = locus YHR079C, strain IRE1, hits give low values
[22] = locus YHR082C, strain KSP1, hits give low values
[23] = locus YHR205W, strain SCH9, hits give low values
[24] = locus YIL147C, strain SLN1, hits give low values
[25] = locus YJL095W, strain BCK1, hits give low values
[26] = locus YJL128C, strain PBS2, hits give low values
[27] = locus YJL157C, strain FAR1, hits give low values
[28] = locus YJR016C, strain ILV3, hits give low values
[29] = locus YJR066W, strain TOR1 (second series), hits give low values
[30] = locus YJR066W, strain TOR1, hits give low values
[31] = locus YKL048C, strain ELM1, hits give low values
[32] = locus YKL067W, strain YNK1, hits give low values
[33] = locus YKL101W, strain HSL1, hits give low values
[34] = locus YKL203C, strain TOR2, hits give low values
[35] = locus YLR113W, strain HOG1, hits give low values
[36] = locus YLR133W, strain CKI1, hits give low values
[37] = locus YLR403W, strain SFP1, hits give low values
[38] = locus YML070W, strain DAK1, hits give low values
[39] = locus YMR205C, strain PFK2 (second series), hits give low values
[40] = locus YNL006W, strain LST8, hits give low values
[41] = locus YNL020C, strain ARK1, hits give low values
[42] = locus YNL183C, strain NPR1, hits give low values
[43] = locus YNL207W, strain RIO2, hits give low values
[44] = locus YNL307C, strain MCK1 (second series), hits give low values
[45] = locus YOL136C, strain PFK27, hits give low values
[46] = locus YOR061W, strain CKA2, hits give low values
[47] = locus YOR119C, strain RIO1, hits give low values
[48] = locus YOR231W, strain MKK1, hits give low values
[49] = locus YPL031C, strain PHO85, hits give low values
[50] = locus YPL153C, strain RAD53, hits give low values
[51] = locus YPL204W, strain HRR25, hits give low values
[52] = locus YPL209C, strain IPL1, hits give low values
[53] = locus YPL256C, strain CLN2, hits give low values
[54] = locus YPR106W, strain ISR1, hits give low values
[55] = locus YPR111W, strain DBF20, hits give low values
[56] = strain NNK1, hits give low values

## COCc1nc2c([nH]1)c(=O)n(C)c(=O)n2CC(C)C
Locus YAL040C, strain CLN3, hits give low values
  normalized growth: 0.991
Locus YCL061C, strain MRC1 (second series), hits give low values
  normalized growth: 1
Locus YDR150W, strain NUM1, hits give low values
  normalized growth: 1
Locus YDR363W, strain ESC2, hits give low values
  normalized growth: 0.997
Locus YER002W, strain NOP16, hits give low values
  normalized growth: 1.02
Locus YGR078C, strain PAC10, hits give low values
  normalized growth: 1.01
Locus YGR229C, strain SMI1, hits give low values
  normalized growth: 0.993
Locus YJR075W, strain HOC1, hits give low values
  normalized growth: 0.994
Locus YNL153C, strain GIM3, hits give low values
  normalized growth: 1.01
Locus YNL175C, strain NOP13, hits give low values
  normalized growth: 0.999
Locus YNL197C, strain WHI3, hits give low values
  normalized growth: 1.01
Locus YNL224C, strain SQS1, hits give low values
  normalized growth: 1
Locus YOR083W, strain WHI5 (second series), hits give low values
  normalized growth: 1.01
Locus YPL241C, strain CIN2, hits give low values
  normalized growth: 1.01

## Cc1ccc(Sc2c(Sc3ccc(C)cc3)c(=O)c2=O)cc1
Locus YAR019C, strain CDC15, hits give low values
  normalized growth: 0.898
[1]
  normalized growth: 0.982
[2]
  normalized growth: 0.961
[3]
  normalized growth: 0.968
[4]
  normalized growth: 0.958
[5]
  normalized growth: 0.971
[6]
  normalized growth: 0.961
Locus YDL101C, strain DUN1, hits give low values
  normalized growth: 0.915
[7]
  normalized growth: 0.964
Locus YDL132W, strain cdc53, hits give low values
  normalized growth: 0.936
[8]
  normalized growth: 0.184 (active)
[9]
  normalized growth: 0.974
[10]
  normalized growth: 0.968
[11]
  normalized growth: 0.226 (active)
[12]
  normalized growth: 0.14 (active)
[13]
  normalized growth: 0.237 (active)
Locus YFL009W, strain cdc4, hits give low values
  normalized growth: 0.946
[14]
  normalized growth: 0.969
[15]
  normalized growth: 0.128 (active)
[16]
  normalized growth: 0.958
[17]
  normalized growth: 0.285 (active)
[18]
  normalized growth: 0.228 (active)
[19]
  normalized growth: 0.427 (active)
[20]
  normalized growth: 0.132 (active)
[21]
  normalized growth: 0.171 (active)
[22]
  normalized growth: 0.155 (active)
[23]
  normalized growth: 0.0561 (active)
[24]
  normalized growth: 0.964
[25]
  normalized growth: 0.172 (active)
[26]
  normalized growth: 0.949
[27]
  normalized growth: 0.168 (active)
[28]
  normalized growth: 0.976
[29]
  normalized growth: 0.135 (active)
[30]
  normalized growth: 0.129 (active)
[31]
  normalized growth: 0.599 (active)
[32]
  normalized growth: 0.287 (active)
[33]
  normalized growth: 0.447 (active)
Locus YKL193C, strain SDS22, hits give low values
  normalized growth: 0.948
[34]
  normalized growth: 0.551 (active)
[35]
  normalized growth: 0.186 (active)
[36]
  normalized growth: 0.267 (active)
[37]
  normalized growth: 0.161 (active)
[38]
  normalized growth: 0.135 (active)
Locus YMR001C, strain CDC5, hits give low values
  normalized growth: 0.952
[39]
  normalized growth: 0.486 (active)
Locus YMR277W, strain FCP1, hits give low values
  normalized growth: 0.882
[40]
  normalized growth: 0.949
[41]
  normalized growth: 0.319 (active)
Locus YNL161W, strain CBK1, hits give low values
  normalized growth: 0.966
[42]
  normalized growth: 0.173 (active)
[43]
  normalized growth: 0.973
[44]
  normalized growth: 0.267 (active)
[45]
  normalized growth: 0.118 (active)
[46]
  normalized growth: 0.427 (active)
[47]
  normalized growth: 0.636 (active)
[48]
  normalized growth: 0.224 (active)
Locus YOR329C, strain SCD5, hits give low values
  normalized growth: 0.978
[49]
  normalized growth: 0.144 (active)
[50]
  normalized growth: 0.178 (active)
[51]
  normalized growth: 0.197 (active)
[52]
  normalized growth: 0.965
[53]
  normalized growth: 0.172 (active)
Locus YPR025C, strain CCL1, hits give low values
  normalized growth: 0.957
[54]
  normalized growth: 0.967
[55]
  normalized growth: 0.952
[56]
  normalized growth: 0.963
Strain TSCII, hits give low values
  normalized growth: 0.914

## O=c1c(Sc2ccc(Cl)cc2)c(Sc2ccc(Cl)cc2)c1=O
[1]
  normalized growth: 0.984
[2]
  normalized growth: 0.961
[3]
  normalized growth: 0.978
[4]
  normalized growth: 0.973
[5]
  normalized growth: 0.985
[6]
  normalized growth: 0.973
[7]
  normalized growth: 0.967
[8]
  normalized growth: 0.104 (active)
[9]
  normalized growth: 0.977
[10]
  normalized growth: 0.971
[11]
  normalized growth: 0.136 (active)
[12]
  normalized growth: 0.0987 (active)
[13]
  normalized growth: 0.108 (active)
[14]
  normalized growth: 0.979
[15]
  normalized growth: 0.091 (active)
[16]
  normalized growth: 0.968
[17]
  normalized growth: 0.158 (active)
[18]
  normalized growth: 0.135 (active)
[19]
  normalized growth: 0.386 (active)
[20]
  normalized growth: 0.128 (active)
[21]
  normalized growth: 0.113 (active)
[22]
  normalized growth: 0.128 (active)
[23]
  normalized growth: 0.121 (active)
[24]
  normalized growth: 0.971
[25]
  normalized growth: 0.128 (active)
[26]
  normalized growth: 0.971
[27]
  normalized growth: 0.0972 (active)
[28]
  normalized growth: 0.974
[29]
  normalized growth: 0.0937 (active)
[30]
  normalized growth: 0.124 (active)
[31]
  normalized growth: 0.6 (active)
[32]
  normalized growth: 0.115 (active)
[33]
  normalized growth: 0.39 (active)
[34]
  normalized growth: 0.432 (active)
[35]
  normalized growth: 0.175 (active)
[36]
  normalized growth: 0.147 (active)
[37]
  normalized growth: 0.154 (active)
[38]
  normalized growth: 0.0995 (active)
[39]
  normalized growth: 0.241 (active)
[40]
  normalized growth: 0.45 (active)
[41]
  normalized growth: 0.196 (active)
[42]
  normalized growth: 0.114 (active)
[43]
  normalized growth: 0.973
[44]
  normalized growth: 0.261 (active)
[45]
  normalized growth: 0.0906 (active)
[46]
  normalized growth: 0.266 (active)
[47]
  normalized growth: 0.485 (active)
[48]
  normalized growth: 0.142 (active)
[49]
  normalized growth: 0.103 (active)
[50]
  normalized growth: 0.104 (active)
[51]
  normalized growth: 0.109 (active)
[52]
  normalized growth: 0.985
[53]
  normalized growth: 0.154 (active)
[54]
  normalized growth: 0.978
[55]
  normalized growth: 0.962
[56]
  normalized growth: 0.98
